Reference: PubChem BioAssay
“And” between values parts separate entries of the source, which are not always exact repeats. Equal entries are not always repeated. The source made the active and inactive calls.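 How the source made its calls: active means compounds whose cell count with miR-34 switched on is under 0.7 times the count with it off; inactive means the rest.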

Assay: viability loss with induced miR-34 in A549 – imaging, A549 dox-inducible miR-34, nuclei and caspase counts, primary screen (AID 1347080); further: test concentration not given here
Settings: A549 miR-34 inducible, Hoechst nuclei count, 48 h; stronger effect = lower value; cell number ratio, induced over uninduced

SMILES	fold change
C[C@@H]1CN(CCCn2c3ccccc3c3ccccc32)C[C@H](C)N1	0.959 (inactive)
Oc1c(I)cc(I)c2cccnc12	0.894 (inactive)
O=C1C(O)=C(O)C(=O)C(O)=C1O	0.863 (inactive) and 0.913 (inactive)
Oc1ccc(Cl)c2cccnc12	0.902 (inactive)
CN1CCN(c2cc3c(cc2F)c(=O)c(C(=O)O)cn3-c2ccc(F)cc2)CC1	0.87 (inactive)
CO/N=C1\CN(c2nc3c(cc2F)c(=O)c(C(=O)O)cn3C2CC2)CC1CN (stereo unspecified)	0.847 (inactive)
OCc1ccccc1O	0.861 (inactive)
O=C1OC(c2ccc(O)cc2)(c2ccc(O)cc2)c2ccccc21	0.823 (inactive)
C=CCc1ccc(O)c(OC)c1	0.949 (inactive)
NC(=O)c1ccc([N+](=O)[O-])cc1Cl	0.897 (inactive)
C=Cc1c(C)c2cc3[nH]c(cc4nc(cc5nc(cc1[nH]2)C(C)=C5CCC(=O)O)C(CCC(=O)O)=C4C)c(C)c3C=C	1.04 (inactive)
COc1ccc(CN(CCN(C)C)c2ncccn2)cc1	0.86 (inactive)
CC(=O)Nc1ccc(S(=O)(=O)Nc2ccc([N+](=O)[O-])cc2)cc1	0.908 (inactive)
CC(=O)OCC(COC(C)=O)OC(C)=O	0.85 (inactive)
CCN(CC)CC1CCCCN1CC(=O)N1c2ccccc2C(=O)Nc2cccnc21 (stereo unspecified)	0.915 (inactive) and 0.926 (inactive)
OCc1cccnc1	0.908 (inactive)
COc1ccc(C2C(=O)c3ccccc3C2=O)cc1	0.879 (inactive)
CC(=O)NO	0.922 (inactive)
Cc1cc(C(C)(C)C)c(O)c(C(C)(C)C)c1	0.871 (inactive)

SMILES	fold change
NC(=O)NC(=O)Cc1ccccc1	0.88 (inactive)
CC1CCC(NC(=O)N(CCCl)N=O)CC1 (stereo unspecified)	0.814 (inactive)
O=C(O)[C@@H]1[C@H]2C[C@H]3c4[nH]c5ccccc5c4CCN3C[C@@H]2CC[C@@H]1O	0.933 (inactive)
O=C(CCBr)N1CCN(C(=O)CCBr)CC1	0.869 (inactive)
CCOC(N)=O	0.875 (inactive)
CC(C)NC[C@@H](O)COc1cccc2ccccc12	0.945 (inactive)
CNCCCCOc1ccccc1Cc1ccccc1	0.954 (inactive) and 0.995 (inactive)
COc1cc(C)c(Cc2cnc(N)nc2N)cc1OC	0.944 (inactive)
CC[N+](C)(CC)CCOC(=O)C(O)(c1ccccc1)C1CCCCC1 (stereo unspecified)	0.958 (inactive)
Nc1ccc(C(=O)O)cc1	0.846 (inactive)
O=C(OCc1ccccc1)c1ccccc1	0.956 (inactive)
CCCCCCc1ccc(O)cc1O	0.901 (inactive)
CO[C@@]1(NC(=O)C(C(=O)O)c2ccc(O)cc2)C(=O)N2C(C(=O)O)=C(CSc3nnnn3C)CO[C@@H]21 (stereo partly specified)	0.852 (inactive)
CCCCCC(C)N (stereo unspecified)	0.893 (inactive)
NC(=O)c1ccccc1O	0.92 (inactive)
C=C[C@@]1(C)CC(=O)[C@]2(O)[C@@]3(C)[C@@H](O)CCC(C)(C)[C@@H]3[C@H](O)[C@H](OC(C)=O)[C@@]2(C)O1	0.943 (inactive)
O=C(O)CCCCC1CCSS1 (stereo unspecified)	1.15 (inactive)
Nc1c2c(nc3c1CCC3)CCCC2	1.06 (inactive)
CC(=O)OCC1=C(C(=O)O)N2C(=O)[C@@H](NC(=O)CSc3ccncc3)[C@H]2SC1	0.915 (inactive)

Same assay, conditions: A549 miR-34 inducible, Hoechst nuclei count, 48 h; measured here: relative caspase fold change +Dox/-Dox

SMILES	fold change
C[C@@H]1CN(CCCn2c3ccccc3c3ccccc32)C[C@H](C)N1	0.675
Oc1c(I)cc(I)c2cccnc12	1.48
O=C1C(O)=C(O)C(=O)C(O)=C1O	1.35 and 4.01
Oc1ccc(Cl)c2cccnc12	0.654
CN1CCN(c2cc3c(cc2F)c(=O)c(C(=O)O)cn3-c2ccc(F)cc2)CC1	0.995
CO/N=C1\CN(c2nc3c(cc2F)c(=O)c(C(=O)O)cn3C2CC2)CC1CN (stereo unspecified)	1.93
OCc1ccccc1O	4.19
O=C1OC(c2ccc(O)cc2)(c2ccc(O)cc2)c2ccccc21	1.14
C=CCc1ccc(O)c(OC)c1	0.583
NC(=O)c1ccc([N+](=O)[O-])cc1Cl	3.38
C=Cc1c(C)c2cc3[nH]c(cc4nc(cc5nc(cc1[nH]2)C(C)=C5CCC(=O)O)C(CCC(=O)O)=C4C)c(C)c3C=C	1.36
COc1ccc(CN(CCN(C)C)c2ncccn2)cc1	3.03
CC(=O)Nc1ccc(S(=O)(=O)Nc2ccc([N+](=O)[O-])cc2)cc1	3.51
CC(=O)OCC(COC(C)=O)OC(C)=O	3.03
CCN(CC)CC1CCCCN1CC(=O)N1c2ccccc2C(=O)Nc2cccnc21 (stereo unspecified)	1.68 and 0.696
OCc1cccnc1	1.47
COc1ccc(C2C(=O)c3ccccc3C2=O)cc1	2.05
CC(=O)NO	0.946
Cc1cc(C(C)(C)C)c(O)c(C(C)(C)C)c1	0.986

SMILES	fold change
NC(=O)NC(=O)Cc1ccccc1	0.863
CC1CCC(NC(=O)N(CCCl)N=O)CC1 (stereo unspecified)	5.15
O=C(O)[C@@H]1[C@H]2C[C@H]3c4[nH]c5ccccc5c4CCN3C[C@@H]2CC[C@@H]1O	1.33
O=C(CCBr)N1CCN(C(=O)CCBr)CC1	2.68
CCOC(N)=O	3.55
CC(C)NC[C@@H](O)COc1cccc2ccccc12	0.937
CNCCCCOc1ccccc1Cc1ccccc1	1.55 and 0.924
COc1cc(C)c(Cc2cnc(N)nc2N)cc1OC	1.06
CC[N+](C)(CC)CCOC(=O)C(O)(c1ccccc1)C1CCCCC1 (stereo unspecified)	1.3
Nc1ccc(C(=O)O)cc1	0.809
O=C(OCc1ccccc1)c1ccccc1	3.44
CCCCCCc1ccc(O)cc1O	1.55
CO[C@@]1(NC(=O)C(C(=O)O)c2ccc(O)cc2)C(=O)N2C(C(=O)O)=C(CSc3nnnn3C)CO[C@@H]21 (stereo partly specified)	0.729
CCCCCC(C)N (stereo unspecified)	1.93
NC(=O)c1ccccc1O	3.12
C=C[C@@]1(C)CC(=O)[C@]2(O)[C@@]3(C)[C@@H](O)CCC(C)(C)[C@@H]3[C@H](O)[C@H](OC(C)=O)[C@@]2(C)O1	1.09
O=C(O)CCCCC1CCSS1 (stereo unspecified)	0.668
Nc1c2c(nc3c1CCC3)CCCC2	2.56
CC(=O)OCC1=C(C(=O)O)N2C(=O)[C@@H](NC(=O)CSc3ccncc3)[C@H]2SC1	4.65
